From PubChem BioAssay AID686978 (National Center for Advancing Translational Sciences (NCATS), 2013)
The campaign covered roughly 420,000 compounds. About 64,000 (15%) were called active. Not shown: some 27% with an inconclusive outcome. These entries were drawn from the full list. A number with no mark means an inactive call. Calls come from the whole dose curve; as a rule, active = well fitted inhibition curve with a large enough effect; inconclusive = small, poorly fitted or top-dose-only effect; inactive = flat fitted curve, though single readings scatter.

Experiment: qHTS for Inhibitors of human tyrosyl-DNA phosphodiesterase 1 (TDP1): qHTS in cells in absence of CPT; note: nearly all actives have a fitted effect of over 55% in size
Settings: DT40 Tdp1-/- hTDP1 cells, no CPT, ATP luminescence, 48 h; activity change, negative = growth inhibition: at 46.2 µM (top of the series)
Summary of the method: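 Compound effects on proliferation are scored in DT40 Tdp1-/-;hTDP1 cells in the absence of CPT. ATP levels (CellTiter-Glo luminescence) are recorded after a ≥48 hr, 37 °C incubation.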
% is set by controls: 0 for no effect and ±100 for the full control effect; potency is the fitted concentration of half-maximal effect.

First: O=C(CNS(=O)(=O)c1ccc(Br)s1)N1CCN(C(=O)c2ccco2)CC1
Second: O=C(c1ccc2c(c1)C(=O)N(Cc1ccncc1)C2=O)N1CCN(S(=O)(=O)c2ccc(OC(F)(F)F)cc2)CC1
The “activity change, negative = growth inhibition” value of the first is higher: -15.3% for the first, -20% for the second.

First: O=C(CNC(=O)c1cc2c(s1)CCC2)Nc1ccccc1Br
Second: Cc1nnc(SCC(=O)N2CCc3ccccc3C2)s1
The “activity change, negative = growth inhibition” value of the first is lower: -25.6% for the first, -19% for the second.

Compared with `Cc1ccc(C(=O)N/C(=C\c2cccs2)C(=O)NCCc2ccccn2)cc1C`, `CC(C)C(NC(=O)c1cccc(S(=O)(=O)N2CCOCC2)c1)C(=O)NCCc1ccccn1` (centres undefined) is higher in “activity change, negative = growth inhibition” value: -26.9% for the first, -8.62% for the second.

First: COc1ccc2oc(=O)c(C(=O)NCc3ccccn3)cc2c1
Second: CC(=O)NCCNC(=O)c1cc(-c2cccc3ccccc23)nc2ccccc12
The “activity change, negative = growth inhibition” value of the first is lower: -20.1% for the first, 9.72% for the second.

Going from `C[C@H](CO)N1C[C@H](C)[C@H](CN(C)C(=O)Nc2ccc3c(c2)OCO3)Oc2ncc(Br)cc2C1=O` to `C[C@H]1CN([C@@H](C)CO)S(=O)(=O)c2ccc(Br)cc2O[C@H]1CN(C)C(=O)c1cnccn1`, the “activity change, negative = growth inhibition” value rises from -3.88% to -0.338%.

Going from `CN1CCCC(OC(=O)COc2ccc(Br)cc2)C1` (centres undefined) to `CCOC(=O)C1CCN(C(=O)Nc2ccc(Cl)cc2)CC1`, the “activity change, negative = growth inhibition” value falls from 6.51% to -21.3%.

Compared with `CCOc1ccccc1-n1c(SCC(=O)N2CCCC2)nnc1-c1ccoc1C`, `Cc1cccc(N2CCN(c3c(CN4CCCC4)c(=O)oc4ccccc34)CC2)c1C` is higher in “activity change, negative = growth inhibition” value: -5.39% for the first, 5.73% for the second.

Compared with `CC(=O)Nc1ccc(N2C(=O)CC(Sc3nccc(C)n3)C2=O)cc1` (centres undefined), `Cc1cc(C)nc(NC(=O)C(C)N2C(=O)c3ccccc3C2=O)n1` (centres undefined) is higher in “activity change, negative = growth inhibition” value: -28.4% for the first, -11.5% for the second.

First: COc1ccc(C(=O)NC(C)c2nccs2)cc1OC1CCN(C(C)C)CC1 (centres undefined)
Second: COc1ccc(C(=O)Nc2c(N)nc(SCC(=O)N3CCC(C)CC3)[nH]c2=O)cc1OC
The “activity change, negative = growth inhibition” value of the first is higher: 13.2% for the first, 2.88% for the second.

Compared with `COc1ccc(-c2[nH]ncc2CN(C)Cc2cc(C)[nH]n2)c(F)c1`, `CCN(CCCCOC(=O)c1ccc(OC)c(OC)c1)C(C)Cc1ccc(OC)cc1` (centres undefined) is higher in “activity change, negative = growth inhibition” value: -26.4% for the first, -25% for the second.

Compared with `Cc1cc(Cl)nc(NC(=O)Nc2cccc(Cl)c2)n1`, `CCOC(=O)C1=C(O)CSC1=Nc1cccc(Cl)c1` is higher in “activity change, negative = growth inhibition” value: -24.8% for the first, 0.713% for the second.

First: O=C(COC(=O)c1ccncc1)c1ccccc1
Second: Cc1ccc(C(=O)COC(=O)c2cccc(N3C(=O)c4c(C)nc5ccccc5c4C3=O)c2)cc1C
The “activity change, negative = growth inhibition” value of the first is lower: -1.61% for the first, 14.6% for the second.

First: O=C(NC1CCCCC1)c1ccc(CNc2c(N3CCOCC3)c(=O)c2=O)cc1
Second: CC1CCC(NC(=O)c2ccc(N3CCCC3=O)cc2)CC1 (centres undefined)
The “activity change, negative = growth inhibition” value of the first is lower: -6.18% for the first, 2.73% for the second.

First: CNC(=S)N1CCC(NC(=O)C(Cc2ccc(F)cc2)NC(C)=O)CC1 (centres undefined)
Second: O=C(CC1CCCCC1)NCc1ccc(F)cc1
The “activity change, negative = growth inhibition” value of the first is lower: -8.04% for the first, -0.903% for the second.

Compared with `CCOc1ccc(C(CC(=O)O)n2cnnn2)cc1OC` (centres undefined), `CCN(CC)S(=O)(=O)c1ccc(OC(C)C)c(N)c1` is lower in “activity change, negative = growth inhibition” value: -2.39% for the first, -17.6% for the second.

Going from `CC(C)Nc1nnc(SC(C)C(=O)N(C)C2CCCCC2)s1` (centres undefined) to `Cc1nc(SCC(=O)Nc2cc(C)on2)c2c(C)c(C)sc2n1`, the “activity change, negative = growth inhibition” value rises from -20.8% to -14.9%.

First: CC(Oc1ccccc1)C(=O)NN1Cc2ccccc2C1=N (centres undefined)
Second: O=C(NCC(O)c1nc2ccccc2[nH]1)c1ccc(Br)cc1 (centres undefined)
The “activity change, negative = growth inhibition” value of the first is higher: 4.93% for the first, -3.34% for the second.

Going from `Cc1nn(C)cc1N1C(=O)c2cccc3c(N)ccc(c23)C1=O` to `CCN(CC(=O)Nc1cc(Cl)ccc1C)C(=O)CN1C(=O)NC2(CCCC2)C1=O`, the “activity change, negative = growth inhibition” value rises from -21.5% to -2.6%.

First: CN(C)CCNC(=O)Nc1cccc(Cl)c1Cl
Second: CC1CC(C)CN(CC(=O)Nc2ccc(S(N)(=O)=O)cc2)C1 (centres undefined)
The “activity change, negative = growth inhibition” value of the first is lower: -9.59% for the first, -2.41% for the second.

First: CCNC(=S)N(CCN(CC)CC)Cc1cc2cc3c(cc2[nH]c1=O)OCCO3
Second: O=[N+]([O-])c1ccc(N2CCOCC2)cc1
The “activity change, negative = growth inhibition” value of the first is lower: -29.6% for the first, -11.2% for the second.

First: Oc1c(C(c2cccs2)N2CCN(c3ccc(F)cc3)CC2)sc2ncnn12 (centres undefined)
Second: O=C(O)C1CCN(c2ccc([N+](=O)[O-])cc2[N+](=O)[O-])CC1
The “activity change, negative = growth inhibition” value of the first is lower: -10.6% for the first, -1.31% for the second.

For `COc1cncc(-c2cnc3sc(NCCc4ccccn4)nn23)c1`, the Potency was 13 µM (active).
For `CCOc1ccccc1N1C(=O)CC(Sc2nccc(C)n2)C1=O` (centres undefined), the Potency was 20.6 µM (active).
For `Cc1cc(C)nc(NC(=O)Nc2ccccc2C(F)(F)F)n1`, the Potency was 18.4 µM (active).
With `O=C(COC(=O)c1c2c(nc3ccccc13)CCCC2)c1ccc(Br)s1` the Potency was 7.31 µM (active).
In the case of `CN1C(=O)/C(=C/c2ccc(C(=O)NC3CCCC3)cc2)Oc2ccccc21`, the Potency was 10.3 µM (active).
In the case of `CN(C)c1nc(=Nc2cccc(Cl)c2)ss1`, the Potency was 0.206 µM (active).
With `Cc1cccc(N2CCN(C3=C(c4ccccc4)C(=O)c4ccccc43)CC2)c1C` the Potency was 11.6 µM (active).
For `CCc1oc(-c2ccc(OC)cc2)c(C(=O)OCCCCCO)c1C(C)OCCO` (centres undefined), the Potency was 16.4 µM (active).
For `Oc1ccc(Br)cc1C1C=C(c2ccc3c(c2)OCO3)NC(c2ccc(Cl)cc2)N1` (centres undefined), the Potency was 5.01 µM (active).
For `CN(C)CCNC(=O)c1ccc(Cl)c2cc3ccccc3nc12`, the Potency was 0.146 µM (active).
With `Cc1nc(SCC(=O)N2CCc3ccccc3C2)c2c(C)c(C)sc2n1` the Potency was 16.4 µM (active).
With `O=[N+]([O-])c1ccc(N2CCN(c3ccc(O)cc3)CC2)c(Cl)c1` the Potency was 13 µM (active).
